The results in this text go back to PubChem BioAssay (Tox21).

Several values for one entry are separate records, joined by “and”; a condition that tells them apart may be missing. Identical values can stand only once. Results filed as inconclusive are left out. A number with no mark means an inactive call. Activity calls are given as the source filed them. Calls come from the whole dose curve; as a rule, active = well fitted activation curve with a large enough effect in the repeat runs; inconclusive = weak or mixed curves; inactive = flat fitted curve, though single readings scatter.
% is set by controls: 0 for no effect and ±100 for the full control effect; potency is the fitted concentration of half-maximal effect.

The experiment can be described thus: A CellTox Green Cytotoxicity Assay to monitor cytotoxicity in HepG2 cells - 16 hour (AID 1224876). Note: nearly all actives have a fitted effect of over 45% in size. Conditions: CellTox Green fluorescence; series mostly up to 76.8 µM; cytotoxicity increase: at the top concentration. The gist of the method:
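Cytotoxicity was tracked as dead-cell DNA fluorescence in HepG2 cells treated with test compounds at 37 C; each time-point value comes from one kinetic series spanning 0, 8, 16, 24, 32 and 40 h.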
For the molecule `O=C=Nc1ccc(Cl)c(Cl)c1`, the “cytotoxicity increase” value was -6.16%. The same measure, in the same setting: the figure for `CCOC(C)=O` is -14.5%.

For `C=CC(=O)[O-].C=CC(=O)[O-].[Zn+2]`, the “cytotoxicity increase” value is 1.51%. On the same count and under the same terms, under `C/C=C/C=C/C=O` stands 3.97%; under `O=C(O)c1cccc(-c2noc(-c3ccccc3F)n2)c1`, 2.78% [at 35.3 µM].

Consider `CC(C)=CCC1C(=O)N(c2ccccc2)N(c2ccccc2)C1=O`, for which the “cytotoxicity increase” value is -2.38% [at 35.3 µM]. For `CCOC(=O)c1ccc(OCCN2C[C@H](O)[C@@H](O)[C@H](O)[C@H]2CO)cc1`, the “cytotoxicity increase” value is 1.75% [at 35.3 µM].

Consider `CCC(=O)OC`, for which the “cytotoxicity increase” value was 6.18%. Same read-out and setting: the figure for `CCC=CC#N` is 2.85%; for `CCCCCCC(C)(C)C(=O)O` it is -1.11%. For the molecule `CCCC(=O)C(=O)O`, the “cytotoxicity increase” value was -7.87%. The same measure, in the same setting: under `Cc1[nH]cnc1CN1CCc2c(c3ccccc3n2C)C1=O` stands -3.72% [at 35.3 µM]; under `C[C@H]1C[C@H](O)c2ccsc2S1(=O)=O`, -0.123% [at 35.3 µM]; under `CN1C(C(=O)Nc2ccccn2)=C(O)c2sccc2S1(=O)=O`, 2.66% [at 35.3 µM]. For `CCC(C)COC(C)=O` (stereo not given), the “cytotoxicity increase” value is 0.758%. With `C[C@]12CC[C@@H]3c4ccc(O)cc4CC[C@H]3[C@@H]1CC[C@@H]2OC(=O)CCC1CCCC1`, the Potency is 49 µM (active) and 19 µM (active). As to `FC(F)(F)c1ccccc1Cl`, the “cytotoxicity increase” value is -7.63%.

`O=c1[nH]c2ccc(Cl)cc2o1`: the “cytotoxicity increase” value is -8.81%. The same measure, in the same setting: the figure for `Brc1cc(Br)c(Oc2cc(Br)c(Br)cc2Br)cc1Br` is -2.34% [at 35.3 µM]; for `Cc1c(C)c2c(c(C)c1OC(=O)CCC(=O)OCCO)CC[C@@](C)(CCC[C@H](C)CCC[C@H](C)CCCC(C)C)O2` it is 4.43% [at 35.3 µM]; for `CCc1ccccc1` it is -11.5%.

For the molecule `OC[C@H]1O[C@@H](n2cnc3c(=S)nc[nH]c32)[C@H](O)[C@@H]1O`, the “cytotoxicity increase” value was 0.0508% [at 35.3 µM]. For the molecule `O=C(O)CCC(=O)C(=O)O`, the “cytotoxicity increase” value is 1.03%.

As to `C=C(C)CCCC(C)CCO` (stereo not given), the “cytotoxicity increase” value is 15.5%.

On to `CCCCCC[C@@H](O)C/C=C\CCCCCCCC(=O)O`, for which the “cytotoxicity increase” value is 4.3%. Turning to `CCCCC(CC)CN` (stereo not given), the “cytotoxicity increase” value was 12.3%. Same read-out and setting: the figure for `CC1=C(Br)C(=O)C(Br)=C/C1=C(/c1ccccc1S(=O)(=O)O)c1cc(Br)c(O)c(Br)c1C` is -12.4% [at 35.3 µM]; for `O[C@@H]1CO[C@H]2[C@@H]1OC[C@@H]2O` it is 2.86% [at 35.3 µM]. Same read-out and setting: under `CCCCCCCCCCC(=O)O` stands 13.9%. `CC1(C)[C@H](C(=O)O)N2C(=O)C[C@H]2S1(=O)=O`: the “cytotoxicity increase” value is -22.4% [at 35.3 µM]. On the same count and under the same terms, under `CN1CC(=O)N2[C@H](c3ccc4c(c3)OCO4)c3[nH]c4ccccc4c3C[C@@H]2C1=O` stands -6.24% [at 35.3 µM]; under `O=C(/C=C/c1ccccc1)OCCc1ccccc1`, -0.623%. Same read-out and setting: under `Nc1cccc2c1CN(C1CCC(=O)NC1=O)C2=O` (stereo not given) stands -0.764% [at 35.3 µM]. Same read-out and setting: under `Cc1ccccc1S` stands -5.4% [at 35.3 µM]; under `CN1C(=O)OC(C)(C)C1=O`, 9.87%; under `Oc1cccc(O)c1O`, -7.59%. Turning to `COc1cc(C(=O)NCCCCCC(=O)O)cc(OC)c1OC`, the “cytotoxicity increase” value is 1.78% [at 35.3 µM]. Same read-out and setting: under `CCOC(=O)[C@H](CCc1ccccc1)N[C@@H](C)C(=O)N(CC(=O)O)C1Cc2ccccc2C1` stands 2.95% [at 35.3 µM]; under `C=C/C(C)=C/C/C=C(\C)CCC=C(C)C`, -0.583%. For the molecule `CCOC(=O)OC(C)OC(=O)[C@@H]1N2C(=O)[C@@H](NC(=O)[C@H](N)c3ccccc3)[C@H]2SC1(C)C` (stereo not given in full), the “cytotoxicity increase” value was 3.21% [at 35.3 µM].
